Screens from PubChem.
This is a sample that favours compounds with a hit; in the whole collection about 7.4% have one here.
ELG1 genotoxic: qHTS screen for small molecules that induce genotoxicity in human embryonic kidney (HEK293T) cells expressing luciferase-tagged ELG1; HEK293T ELG1-luciferase reporter, luminescence, 16 h; Potency, µM (series often up to 46 µM), for the others: top-dose activity change, positive = activation, usual class: activators; hit rate 1.3% among 330,000; AID 504466, 2011; further: % of control where 0% means no effect; nearly all actives have a fitted effect of over 60% in size
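Step 1: seed 2,000 HEK293T ELG1-luciferase cells per well. Step 2: add compound or DMSO, incubate 16 hr at 37 °C. Step 3: ONE-Glo, 30 min at room temperature, read luminescence.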
FLuc modulator: qHTS profiling assay for firefly luciferase inhibitor/activator using purifed enzyme and Km concentrations of substrates (counterscreen for miR-21 project) | Luciferin 4-monooxygenase (Photinus pyralis), P08659 | purified FLuc, Km substrates, luminescence inhibition | Potency, µM (highest dose often 57.5 µM), for inactives: at the highest dose activity change, negative = inhibition, usual class: inhibitors | hit rate 6.9% among 360,000 | AID 588342, 2011;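 further: plate controls were vehicle for no effect and reference inhibitor for full effect; nearly all actives have a fitted effect of over 55% in size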
Target sequence (P08659 whole entry, looked up): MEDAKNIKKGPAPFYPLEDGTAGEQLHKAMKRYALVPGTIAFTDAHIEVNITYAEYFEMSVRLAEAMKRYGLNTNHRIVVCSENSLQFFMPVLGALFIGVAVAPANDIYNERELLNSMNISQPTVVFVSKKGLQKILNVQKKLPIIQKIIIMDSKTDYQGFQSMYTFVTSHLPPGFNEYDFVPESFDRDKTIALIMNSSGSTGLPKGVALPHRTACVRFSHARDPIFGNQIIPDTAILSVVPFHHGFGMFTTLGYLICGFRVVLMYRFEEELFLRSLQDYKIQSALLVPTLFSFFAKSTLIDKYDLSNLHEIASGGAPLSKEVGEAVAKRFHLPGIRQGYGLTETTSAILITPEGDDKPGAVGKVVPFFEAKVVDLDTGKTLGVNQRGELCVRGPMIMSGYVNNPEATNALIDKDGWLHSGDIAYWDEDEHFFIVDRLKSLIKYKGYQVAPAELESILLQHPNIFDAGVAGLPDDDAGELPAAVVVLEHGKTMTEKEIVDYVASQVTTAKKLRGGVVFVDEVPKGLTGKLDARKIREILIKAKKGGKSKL
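Purified P. pyralis luciferase (10nM final) with 10uM D-luciferin and 10uM ATP (Km levels) in 50mM Tris acetate pH 7.5, 10mM Mg acetate, 0.01% Tween-20, 0.05% BSA; qHTS 6-point titration, ~60 µM downward; luminescence read.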
SMN2 splice up: qHTS Assay for Enhancers of SMN2 Splice Variant Expression. HEK293 SMN2-luciferase splicing reporter, luminescence, 30-36 h. Potency, µM (doses to about 46.1 µM), for the others: top-dose activity change, positive = activation, hits mostly activators. hit rate 2.8% among 210,000. AID 1458, 2008; further: % of control where 0% means no effect; nearly all actives have a fitted effect of over 55% in size
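HEK293 cells carry an SMN2 minigene-luciferase reporter in which exon 7 inclusion puts luciferase in frame. Cells were seeded at 2000 cells/well, attached for 10-12 hours, then exposed to compounds for 30-36 hours at 37C before ONE-Glo luminescence.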
NPC1 promoter act: qHTS Assay for NPC1 Promoter Activators; Huh7 NPC1 promoter luciferase reporter, 24 h; hit rate 2.4% among 320,000; AID 485313, 2010; Potency, µM (top dose mostly 9.22 µM), inactives show top-dose activation, usual class: activators; further: % of control where 0% means no effect; nearly all actives have a fitted effect of over 60% in size
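Quantitative HTS used a cell-based reporter: Huh7 cells stably bearing the NPC1 promoter upstream of luciferase were treated with compounds for 24 h, and promoter activation was read as luminescence.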
Rab9 promoter act: qHTS Assay for Rab9 Promoter Activators; Huh7 Rab9 promoter-luciferase reporter, luminescence, 24 h; Potency, µM (series often up to 9.22 µM), inactives show at the top dose activation, negative = inhibition, actives largely listed as activators; hit rate 2.8% among 320,000; AID 485297, 2010; further: % of control where 0% means no effect; nearly all actives have a fitted effect of over 60% in size
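Stable Rab9-luc Huh7, 1500 cells/well, 2 h settle; cmpd in DMSO, 24 h, 37 °C/5% CO2; luciferase reagent 10 min RT; luminescence.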
An asterisk follows results filed as active; ? = inconclusive; nt = no result given; [ ] = dose if it differs, or a comment. The call rests on the fitted dose curve; in most records, active means well fitted curve in the direction sought with a large enough effect; inconclusive means small, poorly fitted or top-dose-only effect, or another doubt; inactive means no such curve, though single readings can be large; an effect the other way counts as inactive or inconclusive. Potency means the concentration at half of the fitted maximal effect.

SMILES	ELG1 genotoxic	FLuc modulator	SMN2 splice up	NPC1 promoter act	Rab9 promoter act
COc1cccc(/C=N/Nc2cc(-n3nc(C)cc3-c3ccccc3)ncn2)c1O	-11%	13%	-107%	-32%	-44%
CCN(CC)C(=O)CSc1nc2ccc(NC(=O)CSc3nnc(N)s3)cc2s1	-6%	?	3%	6%	6%
COc1ccc(N/N=C(\C#N)C(=N)N2CCCCC2)cc1	?	4.8µM*	nt	2µM*	2.5µM*
CCN(CC1CCCO1)C(=O)c1cc(COc2ccc(OC)cc2Cl)on1 (centres undefined)	7%	?	nt	22%	20%
CCCCn1c(O)c(/C=C/C=C/C=Nc2ccccc2)sc1=S	5%	11µM*	-57%	-13%	1%
Cc1[nH]c(C)c(S(=O)(=O)N2CCN(c3ccccc3)CC2)c1C(=O)N1CCCCC1	0%	3%	nt	0%	-13%
CN1C(=O)/C(=C/c2ccccc2F)Sc2ccc(C(=O)N3CCCC3)cc21	-11%	?	nt	0%	-1%
O=C(Cn1cc(SCc2ccccc2Cl)c2ccccc21)N1CCOCC1	13%	12µM*	18µM*	?	?
O=C1CNC(=S)N1c1nc2ccccc2s1	?	17µM*	nt	?	?
O=C(COC(=O)Cc1ccccc1F)Nc1ccc2c(c1)OCO2	-2%	?	10%	-2%	1%
CN(C)c1ccc(-c2nc3cc(N)ccc3o2)cc1	0.52µM*	0.19µM*	nt	0.32µM*	0.32µM*
Cc1nc(-c2ccc(S(=O)(=O)N3CCN(c4cc(Cl)ccc4C)CC3)cc2)co1	nt	2%	nt	nt	nt
O=[N+]([O-])c1ccc(N2CCN(Cc3ccc(Br)o3)CC2)cc1	0%	1%	nt	1%	-3%
CCn1c(C)nc2cc(C(=O)NNC(=S)NC(=O)c3ccc(OC)cc3)ccc21	-9%	?	-13%	-4%	-5%
COc1ccc(/C=N/NC(N)=S)cc1OC(=O)c1cccc2ccccc12	-5%	6µM*	-47%	1%	5%
NC(=O)c1ccccc1OCc1nc2ccccc2s1	?	3µM*	nt	?	?
COc1ccc(CCOC(=O)c2ccc(NC(=O)CC#N)cc2)cc1	4%	-13%	nt	0%	2%
N/C(=N\OC(=O)CCCc1ccccc1)c1ccccn1	2%	2.1µM*	26%	5%	0%
COc1ccccc1NC(=O)Nc1nnc(-c2ccco2)s1	4%	-1%	1%	-3%	3%
CN[C@@H]1[C@H](O[C@H]2[C@@H](O[C@@H]3[C@@H](O)[C@@H](O)[C@@H](N=C(N)N)[C@@H](O)[C@@H]3N=C(N)N)O[C@@H](C)[C@]2(O)CO)O[C@H](CO)[C@@H](O)[C@@H]1O	nt	nt	-23%[20.6 µM]	nt	nt
O=C(Nc1cccnc1)c1cc(-c2ccc(Cl)c(Cl)c2)on1	23%	?	nt	-3%	-2%
COc1ccccc1-n1cc(-c2ccccc2)c2c(=S)nc[nH]c21	6%[9.26 µM]	5%	nt	-3%	-1%
COc1ccc(-c2nc(C#N)c(NCCc3ccccc3)o2)cc1	11%	?	?	18%	?
O=C(NCCCc1ccccc1)c1cncc(Br)c1	-2%	4%	nt	-2%	2%
Cc1cc2ncn(CC(=O)O)c2cc1C	nt	nt	-3%[9.22 µM]	nt	nt
SMILES	ELG1 genotoxic	FLuc modulator	SMN2 splice up	NPC1 promoter act	Rab9 promoter act
CC(C)Cc1nc2ccccc2n1CCc1ccccc1	-1%	3%	-25%	-5%	-15%
CCc1ccc(S(=O)(=O)n2c(C)nc3ccccc32)cc1	1%	-3%	nt	2%	7%
CCn1c(=NC(=O)c2ccc(S(=O)(=O)N(C)C)cc2)sc2cccc(OC)c21	-1%	-6%	-23%	-12%	-1%
Cc1ccccc1C(=O)Nc1cccc(C(=O)N/N=C/c2cc(Cl)cc([N+](=O)[O-])c2O)c1	14%	21µM*	nt	1%	1%
C=CCn1c(-c2cc(-c3ccc(C)cc3)nc3ccccc23)n[nH]c1=S	-7%	11µM*	4%	-1%	-4%
COc1ccc(S(=O)(=O)N2CCc3ccccc32)cc1C(=O)NC1(C)CCS(=O)(=O)C1 (centres undefined)	1%	1%	nt	1%	1%
Cc1ccc2ncc3c(-c4ccc(F)cc4)nn(CC(=O)Nc4ccccc4C)c3c2c1	nt	-2%	nt	nt	nt
Cc1ccc(OCc2nc(-c3ccccc3)no2)cc1	?	7.6µM*	nt	?	4µM*
